Test results published in paper PMC11624278.

How the values were obtained:
Assay in all cases: cross-link between two proteins; affinity purification or IP with mass spectrometry; cross-linking mass spectrometry
[1] = target: Calreticulin (UniProt P14211)
[2] = target: Integrin alpha-3 (UniProt Q62470)
[3] = target: Integrin alpha-5 (UniProt P11688)

Measured: listed as a hit

UniProt P14211, sequence (P14211 whole entry): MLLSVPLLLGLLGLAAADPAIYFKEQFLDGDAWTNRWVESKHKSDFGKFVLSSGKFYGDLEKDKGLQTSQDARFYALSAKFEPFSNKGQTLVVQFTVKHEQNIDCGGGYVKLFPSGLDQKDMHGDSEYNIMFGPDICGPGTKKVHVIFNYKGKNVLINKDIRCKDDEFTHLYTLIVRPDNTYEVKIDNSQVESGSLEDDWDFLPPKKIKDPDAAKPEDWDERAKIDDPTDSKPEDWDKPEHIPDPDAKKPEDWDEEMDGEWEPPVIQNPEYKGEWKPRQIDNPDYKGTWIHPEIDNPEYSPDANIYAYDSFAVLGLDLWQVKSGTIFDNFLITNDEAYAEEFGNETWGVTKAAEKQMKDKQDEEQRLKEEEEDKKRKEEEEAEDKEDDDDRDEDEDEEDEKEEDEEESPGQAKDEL
UniProt P11688, sequence (P11688 whole entry): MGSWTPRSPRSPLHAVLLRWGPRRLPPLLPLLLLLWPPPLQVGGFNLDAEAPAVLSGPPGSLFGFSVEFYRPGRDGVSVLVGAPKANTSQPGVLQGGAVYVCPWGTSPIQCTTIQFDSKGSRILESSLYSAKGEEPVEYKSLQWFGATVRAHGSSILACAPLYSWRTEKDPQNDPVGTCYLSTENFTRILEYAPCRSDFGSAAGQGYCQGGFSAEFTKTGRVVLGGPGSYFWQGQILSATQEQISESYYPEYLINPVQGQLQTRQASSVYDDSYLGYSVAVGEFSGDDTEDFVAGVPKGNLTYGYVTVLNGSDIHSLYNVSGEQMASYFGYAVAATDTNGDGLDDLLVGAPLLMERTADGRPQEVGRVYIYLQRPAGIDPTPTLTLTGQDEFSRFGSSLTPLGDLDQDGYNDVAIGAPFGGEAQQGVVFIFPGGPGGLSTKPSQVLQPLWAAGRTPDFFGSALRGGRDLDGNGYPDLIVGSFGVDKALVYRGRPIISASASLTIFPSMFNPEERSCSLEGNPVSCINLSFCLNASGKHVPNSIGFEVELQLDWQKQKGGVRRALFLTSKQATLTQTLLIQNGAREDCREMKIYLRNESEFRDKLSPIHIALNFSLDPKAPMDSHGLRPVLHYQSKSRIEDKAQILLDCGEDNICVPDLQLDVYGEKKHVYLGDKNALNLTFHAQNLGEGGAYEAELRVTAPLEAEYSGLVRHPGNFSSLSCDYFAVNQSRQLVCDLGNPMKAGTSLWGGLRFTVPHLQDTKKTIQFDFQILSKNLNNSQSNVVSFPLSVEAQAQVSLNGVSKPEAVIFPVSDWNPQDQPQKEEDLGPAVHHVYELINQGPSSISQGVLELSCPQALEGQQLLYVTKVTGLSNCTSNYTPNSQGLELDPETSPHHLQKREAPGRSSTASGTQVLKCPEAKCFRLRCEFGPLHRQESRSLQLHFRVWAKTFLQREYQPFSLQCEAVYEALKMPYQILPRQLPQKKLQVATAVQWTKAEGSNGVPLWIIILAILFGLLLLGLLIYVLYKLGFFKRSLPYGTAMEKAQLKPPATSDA
UniProt Q62470, sequence (Q62470 whole entry): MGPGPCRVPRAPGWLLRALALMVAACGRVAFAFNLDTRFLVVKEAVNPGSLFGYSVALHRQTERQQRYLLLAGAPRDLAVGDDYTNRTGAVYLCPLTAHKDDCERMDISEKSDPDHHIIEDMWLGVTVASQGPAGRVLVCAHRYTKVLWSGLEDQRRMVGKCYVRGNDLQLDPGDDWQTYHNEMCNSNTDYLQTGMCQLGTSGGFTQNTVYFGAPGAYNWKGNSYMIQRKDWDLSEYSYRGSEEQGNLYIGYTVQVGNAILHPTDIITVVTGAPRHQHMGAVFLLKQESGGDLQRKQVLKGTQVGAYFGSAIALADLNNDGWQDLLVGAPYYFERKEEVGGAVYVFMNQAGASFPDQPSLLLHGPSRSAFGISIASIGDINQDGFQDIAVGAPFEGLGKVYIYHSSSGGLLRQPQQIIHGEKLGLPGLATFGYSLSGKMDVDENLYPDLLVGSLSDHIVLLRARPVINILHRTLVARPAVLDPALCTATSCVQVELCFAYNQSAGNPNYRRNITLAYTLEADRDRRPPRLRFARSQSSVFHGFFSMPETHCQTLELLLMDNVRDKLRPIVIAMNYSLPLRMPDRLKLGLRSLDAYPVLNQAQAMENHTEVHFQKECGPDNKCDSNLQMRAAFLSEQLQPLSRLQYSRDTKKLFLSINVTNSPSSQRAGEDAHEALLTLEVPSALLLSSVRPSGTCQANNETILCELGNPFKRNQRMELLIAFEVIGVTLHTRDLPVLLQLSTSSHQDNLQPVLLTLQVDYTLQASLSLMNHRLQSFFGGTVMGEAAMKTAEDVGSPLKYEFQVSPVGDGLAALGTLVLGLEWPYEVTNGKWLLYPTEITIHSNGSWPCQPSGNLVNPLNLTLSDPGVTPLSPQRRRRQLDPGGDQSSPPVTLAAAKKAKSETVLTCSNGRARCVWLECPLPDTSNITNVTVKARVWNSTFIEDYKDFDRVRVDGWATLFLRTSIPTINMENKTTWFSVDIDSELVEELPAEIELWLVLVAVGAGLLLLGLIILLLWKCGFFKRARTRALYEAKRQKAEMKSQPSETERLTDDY

Integrin beta-1, P09055
yes: all assays above
